Measured values as given in PubChem BioAssay.

tested on: not listed separately; experiment: compound binding in COS7 lysate, probe aLAP1, primary screen, cell lysate, small-molecule microarray (AID 1124); details: probe aLAP1, fluorescence, higher = more signal;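 note: lysate comes from COS7 cells expressing LAP1 and is applied at 0.3 µg/mL; score merges spot fluorescence near 667 nm with signal-to-noise over triplicate slides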

SMILES	composite z-score
C=CCC(OC(C)=O)[C@@H]1[C@@H](N(Cc2cccc3ccccc23)C(=O)c2ccc(C)cc2)c2cc(OCCCO)ccc2N1C(=O)Cc1ccc2ccccc2c1 (stereo not given in full)	-0.0124
COC(=O)C1(CC(C)C)C=C2C(=C(C)C(=O)C2C)CN1 (stereo not given)	0.311
COC(=O)[C@@]1(Cc2ccc(F)cc2)[C@H]2c3cc(C(=O)N4CCCC4)n(C[C@H](O)CO)c3C[C@H]2CN1C(=O)c1ccccc1	1.23
COC(=O)C(CC#Cc1ccc2c(c1)[C@]1(C(=O)N2)[C@H](C(=O)NC[C@H](O)c2ccccc2)[C@H]2C(=O)O[C@H](c3ccccc3)[C@H](c3ccccc3)N2[C@@H]1c1ccc(O)cc1)C(=O)OC	-0.177
CC(C)c1ccc(NN2C(C(O)C3CCCCC3)C=CC3C(=O)N(c4ccccc4)C(=O)C32)cc1 (stereo not given)	0.948
CN(C)C(=O)[C@]1(CCS(=O)(=O)c2ccccc2)N=C(c2ccc(OCCCO)cc2)O[C@@H]1c1ccccc1CN=[N+]=[N-]	0.766
COc1ccc(C(=O)Nc2cccc(CN3C(=O)[C@]4(O[C@H](CC(=O)N(CCO)Cc5ccccc5)[C@@H]([Si](C)(C)c5ccc(OC)cc5)[C@@H]4C)c4ccccc43)c2)cc1	-0.0351
C=CCNC(=O)[C@@H]1[C@H]2C(=O)O[C@H](c3ccccc3)[C@H](c3ccccc3)N2[C@H](c2ccc(O)cc2)[C@@]12C(=O)N(C(=O)OCCOC)c1ccc(C#CCC(C(=O)OC)C(=O)OC)cc12	0.793
C=CCNC(=O)[C@H]1[C@@H]2C(=O)O[C@@H](c3ccccc3)[C@@H](c3ccccc3)N2[C@@H](c2ccc(OCCO)cc2)[C@]12C(=O)N(C(=O)OCCOC)c1ccc(C#CCNC(N)=O)cc12	0.812
COC(=O)[C@@]1(Cc2ccc(OC)cc2)[C@@H]2[C@@H](CC(=O)[C@H]2CC(=O)C(=O)N(C)C)CN1C(=O)c1ccccc1	0.505
CC(C)N1C(=O)[C@@]2(Cc3ccccc31)c1ccccc1C(=O)N(Cc1ccccc1C(F)(F)F)[C@H]2c1ccc(CO)cc1	0.739
COc1ccc(C#Cc2ccc3c(c2)[C@]2(C(=O)N3)[C@H](c3ccccc3OCCO)N3[C@H](c4ccccc4)[C@H](c4ccccc4)OC(=O)[C@H]3[C@@H]2C(=O)NC[C@H](O)c2ccccc2)cc1	0.359
O=C1O[C@H](c2ccccc2)[C@H](c2ccccc2)N2[C@H]1[C@@H](C(=O)O)[C@]1(C(=O)Nc3ccccc31)[C@H]2c1ccc(OCCO)cc1	0.59
Cc1ccc(S[C@]2(C(=O)NCCN3CCOCC3)CC(=O)N(C(C)C)[C@@H]2c2ccc(CO)cc2I)cc1	0.933
COc1ccc([Si](C)(C)[C@H]2[C@H](CC(=O)N(CCO)Cc3ccccc3)O[C@@]3(C(=O)N(c4ccccc4)c4ccccc43)[C@@H]2C)cc1	0.264
CN1C(=O)C2C=CC(C(O)c3ccc(I)cc3)N(N(c3ccccc3)c3ccccc3)C2C1=O (stereo not given)	0.249
C=CCC(OC(C)=O)[C@@H]1[C@@H](N(Cc2ccc(-c3ccccc3)cc2)C(=O)Cc2ccc(OC)cc2)c2cc(OCCCO)ccc2N1C(=O)Cc1ccc(OC)cc1 (stereo not given in full)	0.302
Cc1ccc(S[C@]2(C(=O)NC(C)C)CC(=O)N(Cc3ccccc3)[C@@H]2c2ccc(CO)cc2)cc1	-0.915
C=CCNC(=O)[C@H]1[C@@H]2C(=O)O[C@@H](c3ccccc3)[C@@H](c3ccccc3)N2[C@@H](c2ccc(OCCO)cc2)[C@]12C(=O)N(C(=O)OCCOC)c1ccc(C#CCC(C(=O)OC)C(=O)OC)cc12	1.44
CCCCCN1CC=CC23O[C@@H]4/C=C\CCCOC(=O)C4[C@H]2C(=O)N(CCO)[C@@H]3C1=O (stereo not given in full)	0.657
CN1C2C=C(c3ccc(CO)cc3)C(C3C(=O)N(C(N)=O)C(=O)C32)C1C1CC1 (stereo not given)	-0.262
Cc1ccc(S(=O)(=O)N2[C@@H](c3ccccc3)C(C(=O)O)=C[C@H]2C(C)(C)C)cc1	0.827
C=C(C(=O)CC[C@@H](OC(=O)c1ccccc1-c1ccccc1C(=O)O)c1ccc(CO)o1)C(C)C	0.464
COC(=O)[C@@]1(Cc2ccc(F)cc2)[C@@H]2C(=CC(=O)[C@H]2CC(=O)C(=O)N2CCCC2)CN1C(=O)c1ccccc1	0.805
COC(=O)C(CC#Cc1ccc2c(c1)[C@]1(C(=O)N2)[C@H](C(=O)N2CCCCCCC2)[C@H]2C(=O)O[C@H](c3ccccc3)[C@H](c3ccccc3)N2[C@@H]1c1ccc(OCCO)cc1)C(=O)OC	0.497
C=CC[C@H](OC(=O)Nc1ccc(SC)cc1)c1ccc(O)c(F)c1	-0.172
Cc1cccc([C@H]2C[C@H]3C(Br)=C[C@@]2(CO)C(=O)[C@]32CO2)c1	-0.24
C=C(CCCC)C(=O)CC[C@H](OC(=O)c1ccccc1-c1ccccc1C(=O)O)c1cccc(OCCO)c1	1.07

tested on: Sam68 (KHDRBS1); experiment: Sam68 small-molecule binders, primary screen, biochemical, small-molecule microarray, 635 nm fluorescence (AID 1125); details: small-molecule microarray binding, higher = more signal;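 note: score merges 667 nm channel intensity with signal to noise over triplicate slides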

SMILES	composite z-score
CCOC(=O)C1=CC[C@@H](c2ccccc2)N(S(=O)(=O)c2ccc(C)cc2)[C@@H]1C#N	1.23
C=CCN1C(=O)[C@]2(O[C@H](CCO)[C@@H]([Si](C)(C)c3ccc(OC)cc3)[C@@H]2C)c2cc(N3C(=O)c4ccccc4Oc4ccccc43)ccc21	1.11
C=CCOC(=O)[C@H]1[C@@H]2C(=O)O[C@@H](c3ccccc3)[C@@H](c3ccccc3)N2[C@@H](c2ccc(OCCOC(=O)[C@H]3C[C@H]4C(=O)NCC(=O)N4[C@H]3c3ccc(O)cc3)cc2)[C@]12C(=O)Nc1ccccc12	1.29
C=CCOC(=O)[C@H]1[C@@H]2C(=O)O[C@@H](c3ccccc3)[C@@H](c3ccccc3)N2[C@@H](c2ccc(OCCOC(=O)[C@@H]3C[C@@H]4C(=O)N[C@@H](Cc5ccccc5)C(=O)N4[C@@H]3c3ccc(O)cc3)cc2)[C@]12C(=O)Nc1ccc(I)cc12	1.16
CC(C)[Si](C#Cc1ccccc1)(O[C@H](c1ccccc1)c1cn(Cc2ccccc2)nn1)C(C)C	0.879
O=C(NCCN1CCOCC1)[C@@H]1c2ccccc2C(=O)N(CC23CC4CC(CC(C4)C2)C3)[C@H]1c1ccc(CO)cc1	1.3
O=C1O[C@@H](c2ccccc2)[C@@H](c2ccccc2)N2[C@@H](c3ccccc3OCCO)[C@]3(C(=O)Nc4ccc(C#CC5(O)CCCCCC5)cc43)[C@@H](C(=O)N3CCCCCCC3)[C@H]12	1.33
CCOC(=O)C[C@H]1[C@H](OC(=O)c2ccc(-c3ccccc3)cc2)[C@@H](NC(=O)C2CCCCC2)c2cc(OCCCO)ccc2N1C(=O)Cc1ccc(OC)cc1	0.496
C=CCC(OC(C)=O)[C@@H]1[C@@H](N(Cc2cccc3ccccc23)C(=O)c2ccc(C)cc2)c2cc(OCCCO)ccc2N1C(=O)Cc1ccc2ccccc2c1 (stereo not given in full)	-1.29
COC(=O)C1(CC(C)C)C=C2C(=C(C)C(=O)C2C)CN1 (stereo not given)	-0.0177
COC(=O)[C@@]1(Cc2ccc(F)cc2)[C@H]2c3cc(C(=O)N4CCCC4)n(C[C@H](O)CO)c3C[C@H]2CN1C(=O)c1ccccc1	0.208
COC(=O)C(CC#Cc1ccc2c(c1)[C@]1(C(=O)N2)[C@H](C(=O)NC[C@H](O)c2ccccc2)[C@H]2C(=O)O[C@H](c3ccccc3)[C@H](c3ccccc3)N2[C@@H]1c1ccc(O)cc1)C(=O)OC	-0.165
CC(C)c1ccc(NN2C(C(O)C3CCCCC3)C=CC3C(=O)N(c4ccccc4)C(=O)C32)cc1 (stereo not given)	1.31
CN(C)C(=O)[C@]1(CCS(=O)(=O)c2ccccc2)N=C(c2ccc(OCCCO)cc2)O[C@@H]1c1ccccc1CN=[N+]=[N-]	1.3
COc1ccc(C(=O)Nc2cccc(CN3C(=O)[C@]4(O[C@H](CC(=O)N(CCO)Cc5ccccc5)[C@@H]([Si](C)(C)c5ccc(OC)cc5)[C@@H]4C)c4ccccc43)c2)cc1	0.775
C=CCNC(=O)[C@@H]1[C@H]2C(=O)O[C@H](c3ccccc3)[C@H](c3ccccc3)N2[C@H](c2ccc(O)cc2)[C@@]12C(=O)N(C(=O)OCCOC)c1ccc(C#CCC(C(=O)OC)C(=O)OC)cc12	1.3
C=CCNC(=O)[C@H]1[C@@H]2C(=O)O[C@@H](c3ccccc3)[C@@H](c3ccccc3)N2[C@@H](c2ccc(OCCO)cc2)[C@]12C(=O)N(C(=O)OCCOC)c1ccc(C#CCNC(N)=O)cc12	1.22
COC(=O)[C@@]1(Cc2ccc(OC)cc2)[C@@H]2[C@@H](CC(=O)[C@H]2CC(=O)C(=O)N(C)C)CN1C(=O)c1ccccc1	1.32
CC(C)N1C(=O)[C@@]2(Cc3ccccc31)c1ccccc1C(=O)N(Cc1ccccc1C(F)(F)F)[C@H]2c1ccc(CO)cc1	1.01
COc1ccc(C#Cc2ccc3c(c2)[C@]2(C(=O)N3)[C@H](c3ccccc3OCCO)N3[C@H](c4ccccc4)[C@H](c4ccccc4)OC(=O)[C@H]3[C@@H]2C(=O)NC[C@H](O)c2ccccc2)cc1	1.32
O=C1O[C@H](c2ccccc2)[C@H](c2ccccc2)N2[C@H]1[C@@H](C(=O)O)[C@]1(C(=O)Nc3ccccc31)[C@H]2c1ccc(OCCO)cc1	1.16
Cc1ccc(S[C@]2(C(=O)NCCN3CCOCC3)CC(=O)N(C(C)C)[C@@H]2c2ccc(CO)cc2I)cc1	0.949
COc1ccc([Si](C)(C)[C@H]2[C@H](CC(=O)N(CCO)Cc3ccccc3)O[C@@]3(C(=O)N(c4ccccc4)c4ccccc43)[C@@H]2C)cc1	1.2
CN1C(=O)C2C=CC(C(O)c3ccc(I)cc3)N(N(c3ccccc3)c3ccccc3)C2C1=O (stereo not given)	-0.397
C=CCC(OC(C)=O)[C@@H]1[C@@H](N(Cc2ccc(-c3ccccc3)cc2)C(=O)Cc2ccc(OC)cc2)c2cc(OCCCO)ccc2N1C(=O)Cc1ccc(OC)cc1 (stereo not given in full)	0.0538
Cc1ccc(S[C@]2(C(=O)NC(C)C)CC(=O)N(Cc3ccccc3)[C@@H]2c2ccc(CO)cc2)cc1	-0.76
C=CCNC(=O)[C@H]1[C@@H]2C(=O)O[C@@H](c3ccccc3)[C@@H](c3ccccc3)N2[C@@H](c2ccc(OCCO)cc2)[C@]12C(=O)N(C(=O)OCCOC)c1ccc(C#CCC(C(=O)OC)C(=O)OC)cc12	1.16
